Values joined by “and” are separate entries in the source; they are usually repeats but may differ in a detail not shown here. Equal entries are not always repeated. Active and inactive are the calls of the source. Rule for the calls: active = hit-call score of the fitted dose curve at least 0.9, where 1 is the maximum; inactive = score below 0.9.

Conditions in all cases: mRNA level, 48 h; actives raise or lower the signal
Read-out in one assay: CYP2E1 (gene 1571)
Kind of assay: LTEA_HepaRG_CYP2E1: Life Technologies and Expression Analysis (LTEA) Assay for CYP2E1 using HepaRG (AID 2283485). The essentials:
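Readout is qRT-PCR of CYP2E1 mRNA, normalized to three housekeeping genes and fitted bidirectionally against 0.5% DMSO. HepaRG cells were dosed 48 h at eight concentrations, highest 100 uM with half-log dilutions.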

Read-out in a further assay: CYP4A11 (gene 1579)
Kind of assay: LTEA_HepaRG_CYP4A11: Life Technologies and Expression Analysis (LTEA) Assay for CYP4A11 using HepaRG (AID 2283486). The essentials: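 Human hepatic HepaRG cultures receive duplicate 48 h exposures across a concentration-response series topping at 100 uM. Expression changes in CYP4A11 are measured by qRT-PCR relative to DMSO controls.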

Read-out in assay [1]: Cytochrome P450 3A4 (Homo sapiens) (UniProt P08684)
Kind of assay: LTEA_HepaRG_CYP3A4: Life Technologies and Expression Analysis (LTEA) Assay for CYP3A4 using HepaRG (AID 2283487). The essentials: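 HepaRG, 48 h exposure, 8-pt CRC from 100 uM (half-log), 0.5% DMSO, duplicates; serum-free induction medium. Readout: CYP3A4 mRNA, qRT-PCR, ACTB/GAPDH/POLR2A normalization. Bidirectional fit vs DMSO.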

Read-out in assay [2]: DNA damage-inducible transcript 3 (DDIT3), DDIT3 (gene 1649)
The assay is described as follows: LTEA_HepaRG_DDIT3: Life Technologies and Expression Analysis (LTEA) Assay for DNA damage-inducible transcript 3 (DDIT3) using HepaRG (AID 2283488). The essentials: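 Cells are human HepaRG liver cells treated for 48 h with eight half-log concentrations up to 100 uM in 0.5% DMSO. Transcript levels come from qRT-PCR normalized to three housekeeping genes, with activity fitted in both directions relative to vehicle.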

Read-out in assay [3]: Pro-epidermal growth factor (Homo sapiens) (UniProt P01133)
The assay is described as follows: LTEA_HepaRG_EGF: Life Technologies and Expression Analysis (LTEA) Assay for Epidermal growth factor (EGF) using HepaRG (AID 2283489). The essentials:
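Concentration-response mRNA assay: HepaRG cells dosed 48 h (max 100 uM, 0.5% DMSO), EGF measured by qRT-PCR and normalized to ACTB/GAPDH/POLR2A.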

Read-out in assay [4]: Early growth response protein 1 (EGR1) transcription factor, EGR1 (gene 1958)
Kind of assay: LTEA_HepaRG_EGR1: Life Technologies and Expression Analysis (LTEA) Assay for Early growth response protein 1 (EGR1) transcription factor using HepaRG (AID 2283490). The essentials:
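EGR1 expression change in human HepaRG after 48 h chemical exposure, assessed by housekeeping-normalized qRT-PCR; concentration-response up to 100 uM, fitted in both directions against DMSO controls.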

Read-out in assay [5]: Ezrin (EZR), EZR (gene 7430)
The assay is described as follows: LTEA_HepaRG_EZR: Life Technologies and Expression Analysis (LTEA) Assay for Ezrin (EZR) using HepaRG (AID 2283491). The essentials:
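Read-out is EZR transcript level by qRT-PCR, normalized to three housekeeping genes and fitted bidirectionally against the DMSO control. Human HepaRG cells received test chemicals for 48 h at eight half-log concentrations up to 100 uM in 0.5% DMSO.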

Read-out in the next assay: CYP3A5 (gene 1577)
Kind of assay: LTEA_HepaRG_CYP3A5: Life Technologies and Expression Analysis (LTEA) Assay for CYP3A5 using HepaRG (AID 2283493). The essentials: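 Human HepaRG hepatic cells receive 48 h chemical treatment at eight concentrations (half-log steps from 100 uM) in 0.5% DMSO. Expression of CYP3A5 is quantified by Fluidigm qRT-PCR and normalized to three reference genes.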

Read-out in assay [6]: Fatty Acid-Binding Protein 1 (FABP1), FABP1 (gene 2168)
Kind of assay: LTEA_HepaRG_FABP1: Life Technologies and Expression Analysis (LTEA) Assay for Fatty Acid-Binding Protein 1 (FABP1) using HepaRG (AID 2283494). The gist of the method: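 Values reflect bidirectional concentration-response fitting of FABP1 mRNA change against 0.5% DMSO controls. Human HepaRG cultures received eight half-log doses (top 100 uM) for 48 h; expression quantified by TaqMan qRT-PCR with housekeeping-gene normalization.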

Read-out in assay [7]: Cytochrome P450 4A22 (Homo sapiens) (UniProt Q5TCH4)
The assay is described as follows: LTEA_HepaRG_CYP4A22: Life Technologies and Expression Analysis (LTEA) Assay for Cytochrome P450 4A22 (CYP4A22) using HepaRG (AID 2283495). The essentials: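 Concentration-response (8 points, max 100 uM, 0.5% DMSO) in human HepaRG liver cells after 48 h exposure. CYP4A22 mRNA by TaqMan qRT-PCR with housekeeping-gene normalization.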

Read-out in assay [8]: Glutamate-cysteine ligase catalytic (GCLC), GCLC (gene 2729)
Kind of assay: LTEA_HepaRG_GCLC: Life Technologies and Expression Analysis (LTEA) Assay for Glutamate-cysteine ligase catalytic (GCLC) using HepaRG (AID 2283498). The essentials: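 Oxidative-stress marker GCLC is measured as mRNA change in human HepaRG liver cells after 48 h chemical treatment in 0.5% DMSO, eight concentrations from 100 uM. Activity is fitted bidirectionally against vehicle.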

Read-out in assay [9]: growth arrest and DNA damage 45 (GADD45G), GADD45G (gene 10912)
The assay is described as follows: LTEA_HepaRG_GADD45G: Life Technologies and Expression Analysis (LTEA) Assay for growth arrest and DNA damage 45 (GADD45G) using HepaRG (AID 2283499). The gist of the method: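 Concentration-response in HepaRG: 48 h dosing, 0.5% DMSO, highest level 100 uM. GADD45G expression by qRT-PCR, normalised to endogenous controls; bidirectional fit to DMSO.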

Read-out in assay [10]: Glutathione S-transferase M3 (GSTM3), GSTM3 (gene 2947)
The assay is described as follows: LTEA_HepaRG_GSTM3: Life Technologies and Expression Analysis (LTEA) Assay for Glutathione S-transferase M3 (GSTM3) using HepaRG (AID 2283501). The gist of the method: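 Expression of GSTM3 is determined by qRT-PCR in human liver HepaRG cells treated 48 h with an 8-point half-log range from 100 uM in 0.5% DMSO.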

Read-out in assay [11]: Hypoxia-inducible factor 1-alpha (Homo sapiens) (UniProt Q16665)
Kind of assay: LTEA_HepaRG_HIF1A: Life Technologies and Expression Analysis (LTEA) Assay for Hypoxia-inducible factor 1 (HIF1A) Trancription factor using HepaRG (AID 2283503). The gist of the method:
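HIF1A transcript level read by qRT-PCR (ACTB, GAPDH, POLR2A normalization) after 48 h chemical exposure of HepaRG cultures. Eight half-log concentrations, top 100 uM, 0.5% DMSO vehicle, duplicates; bidirectional curve fit against DMSO baseline.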

Read-out in assay [12]: Cytochrome P450 3A7 (Homo sapiens) (UniProt P24462)
The assay is described as follows: LTEA_HepaRG_CYP3A7: Life Technologies and Expression Analysis (LTEA) Assay for CYP3A7 using HepaRG (AID 2283492). The gist of the method: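 qRT-PCR of CYP3A7 in HepaRG lysates after 48 h treatment; concentration-response (8 points, max 100 uM) analysed bidirectionally relative to 0.5% DMSO controls.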

Read-out in assay [13]: Glutamate-cysteine ligase regulatory (GCLM), GCLM (gene 2730)
The assay is described as follows: LTEA_HepaRG_GCLM: Life Technologies and Expression Analysis (LTEA) Assay for Glutamate-cysteine ligase regulatory (GCLM) using HepaRG (AID 2283500). The essentials: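 Endpoint is GCLM transcript level by qRT-PCR, normalized to three housekeeping genes, after 48 h chemical exposure of human HepaRG cells (0.5% DMSO vehicle, top 100 uM, half-log dilutions). Fitting was bidirectional relative to DMSO.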

Read-out in assay [14]: 3-Hydroxy-3-Methylglutaryl-CoA Synthase 2 (HMGCS2), HMGCS2 (gene 3158)
The assay is described as follows: LTEA_HepaRG_HMGCS2: Life Technologies and Expression Analysis (LTEA) Assay for 3-Hydroxy-3-Methylglutaryl-CoA Synthase 2 (HMGCS2) using HepaRG (AID 2283504). The essentials: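 This steatosis marker was read as HMGCS2 mRNA change in HepaRG cells treated 48 h with up to 100 uM chemical. Normalisation used housekeeping genes; activity in either direction was fitted relative to 0.5% DMSO vehicle.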

Read-out in assay [15]: Cytochrome P450 7A1 (Homo sapiens) (UniProt P22680)
Kind of assay: LTEA_HepaRG_CYP7A1: Life Technologies and Expression Analysis (LTEA) Assay for Cytochrome P450 7A1 (CYP7A1) using HepaRG (AID 2283496). The essentials: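 HepaRG, 48 h exposure, 8-pt half-log series from 100 uM, 0.5% DMSO vehicle, duplicates. Readout: TaqMan qRT-PCR mRNA vs three housekeeping genes; bidirectional curve fit against DMSO baseline.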

Sequence of Hypoxia-inducible factor 1-alpha (Homo sapiens) (Q16665 whole entry, looked up): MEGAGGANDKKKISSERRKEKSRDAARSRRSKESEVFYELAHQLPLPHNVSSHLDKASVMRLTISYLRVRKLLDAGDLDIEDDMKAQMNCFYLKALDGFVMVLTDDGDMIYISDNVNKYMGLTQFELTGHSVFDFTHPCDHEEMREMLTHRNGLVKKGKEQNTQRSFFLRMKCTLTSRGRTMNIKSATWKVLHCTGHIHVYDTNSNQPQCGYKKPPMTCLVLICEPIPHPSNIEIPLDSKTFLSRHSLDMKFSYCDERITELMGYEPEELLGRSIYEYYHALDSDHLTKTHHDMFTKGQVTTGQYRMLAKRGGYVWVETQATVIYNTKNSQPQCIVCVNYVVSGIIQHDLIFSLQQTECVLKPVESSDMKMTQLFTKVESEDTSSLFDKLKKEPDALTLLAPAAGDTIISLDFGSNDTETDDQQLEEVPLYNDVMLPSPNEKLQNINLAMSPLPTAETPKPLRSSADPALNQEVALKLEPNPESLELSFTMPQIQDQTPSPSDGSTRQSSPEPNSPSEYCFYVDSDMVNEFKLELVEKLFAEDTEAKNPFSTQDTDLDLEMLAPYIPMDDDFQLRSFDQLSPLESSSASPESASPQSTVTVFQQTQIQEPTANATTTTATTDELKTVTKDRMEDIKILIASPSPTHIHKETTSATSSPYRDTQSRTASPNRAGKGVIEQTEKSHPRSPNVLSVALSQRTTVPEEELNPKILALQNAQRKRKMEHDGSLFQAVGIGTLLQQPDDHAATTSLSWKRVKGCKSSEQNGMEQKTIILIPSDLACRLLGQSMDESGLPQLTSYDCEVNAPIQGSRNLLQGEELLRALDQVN
Sequence of Cytochrome P450 3A7 (Homo sapiens) (P24462 whole entry, looked up): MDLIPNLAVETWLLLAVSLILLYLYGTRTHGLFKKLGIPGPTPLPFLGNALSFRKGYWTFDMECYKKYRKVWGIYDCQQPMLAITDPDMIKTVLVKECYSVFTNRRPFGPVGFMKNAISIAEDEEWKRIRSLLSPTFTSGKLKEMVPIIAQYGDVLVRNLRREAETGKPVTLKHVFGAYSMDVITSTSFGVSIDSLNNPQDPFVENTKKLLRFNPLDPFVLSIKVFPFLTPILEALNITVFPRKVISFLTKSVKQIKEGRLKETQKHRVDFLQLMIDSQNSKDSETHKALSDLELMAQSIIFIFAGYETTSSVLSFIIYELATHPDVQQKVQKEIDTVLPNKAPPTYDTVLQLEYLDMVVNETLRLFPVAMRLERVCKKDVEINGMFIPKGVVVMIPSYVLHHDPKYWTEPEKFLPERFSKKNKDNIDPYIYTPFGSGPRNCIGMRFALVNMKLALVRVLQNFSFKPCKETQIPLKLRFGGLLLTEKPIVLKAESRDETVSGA
Sequence of Cytochrome P450 3A4 (Homo sapiens) (P08684 whole entry, looked up): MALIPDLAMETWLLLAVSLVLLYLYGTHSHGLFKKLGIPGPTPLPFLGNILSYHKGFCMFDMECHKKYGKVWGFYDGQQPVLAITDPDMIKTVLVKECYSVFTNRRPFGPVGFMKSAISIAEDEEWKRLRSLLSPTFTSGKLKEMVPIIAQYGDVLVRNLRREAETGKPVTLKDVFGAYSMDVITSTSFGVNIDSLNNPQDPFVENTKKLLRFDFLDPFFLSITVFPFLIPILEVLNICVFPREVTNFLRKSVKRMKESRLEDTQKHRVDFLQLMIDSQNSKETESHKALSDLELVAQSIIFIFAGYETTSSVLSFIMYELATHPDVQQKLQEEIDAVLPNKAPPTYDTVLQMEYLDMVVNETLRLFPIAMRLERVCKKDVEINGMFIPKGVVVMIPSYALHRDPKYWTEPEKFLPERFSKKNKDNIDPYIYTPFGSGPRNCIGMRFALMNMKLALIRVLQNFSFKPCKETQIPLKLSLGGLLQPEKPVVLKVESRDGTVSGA

As to `CCNc1nc(Cl)nc(NCC)n1`, the call (with CYP2E1 (gene 1571); with CYP4A11 (gene 1579); in assay [1]; in assay [2]; in assay [3]; in [4]) was inactive. The compound was called inactive (in assay [5]; in the assay with CYP3A5 (gene 1577); in assay [6]; in assay [7]; in assay [8]; in assay [9]). Besides, the result in assay [10] and in assay [11] was inactive.
Regarding `N#Cc1cc(Br)c(O)c(Br)c1`, the AC50 is 17.1 µM (active) with CYP2E1 (gene 1571); 26.6 µM (active) with CYP4A11 (gene 1579); 16.1 µM (active) in [1]; 15.3 µM (active) in assay [3]; 10 µM (active) in assay [4]; 11.3 µM (active) in assay [12]. The AC50 with CYP3A5 (gene 1577) was 9.58 µM (active); in assay [6], 13 µM (active); in assay [7], 25 µM (active); in assay [8], 10.3 µM (active); in assay [9], 71.4 µM (active); in assay [13], 1.34 µM (active). Moreover, the AC50 in assay [10] is 10.7 µM (active); in assay [11] it was 40 µM (active); in assay [14] it was 33.3 µM (active). Moreover, in assay [5], the call was inactive.
Consider `C=CCC1=C(C)C(OC(=O)C2C(C=C(C)C)C2(C)C)CC1=O` (stereo unspecified), for which the AC50 with CYP2E1 (gene 1571) was 70.6 µM (active) and 76.7 µM (active) and 60.9 µM (active); with CYP4A11 (gene 1579), 93.2 µM (active) and 95.2 µM (active); in [4] it was 64.1 µM (active) and 71.1 µM (active) and 50 µM (active); in assay [6], 50 µM (active) and 44.6 µM (active); in assay [7], 84.3 µM (active) and 94.1 µM (active) and 90.4 µM (active); in [15] it was 3.67 µM (active) and 72.6 µM (active) and 19.4 µM (active). The result (in [1]; in [2]; in assay [3]; in assay [5]; in assay [12]; with CYP3A5 (gene 1577)) was inactive. The outcome in assay [8], in [9], in assay [10] and in assay [11] was inactive.
